Source: the supplement of paper PMC10037445
± gives the standard deviation of the averaged measurements. The full ranking holds about 2,900 compounds; the median of “IRF Lucia reporter activity, fold change vs agonist alone” is about 0.9, and the highest 2% start at about 2.8. The entries come from a sample that favours the highest values as a whole.

How the values were obtained:
RAW-Dual [1] = test: IRF Lucia reporter activity, fold change vs agonist alone; higher = enhanced IRF activity; settings: library stock concentration (final ~1000-fold dilution): 10 mM, agonist: MPLA (TLR4) […]
How it was run: (§1)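 Supernatant from RAW-Dual macrophages was read after 20 hours for IRF by QuantiLuc luminescence and for NF-κB by QuantiBlue absorbance at 620 nm. The cells (50,000 cells/well in DMEM, 384-well plates, 37 °C, 5% CO2) had received 50 nL of library stock by pin tool and, 1 h later, a PRR agonist. Reporter activity is expressed relative to agonist-alone wells as fold change, and wells were flagged cytotoxic if IncuCyte confluency was under 70% of agonist controls in both mask sets.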

RAW-Dual [2] = test: IRF Lucia reporter activity, fold change vs agonist alone; cytotoxicity flag (confluency mask): cytotoxic (confluency <70% of control); higher = enhanced IRF activity
How it was run: as §1

RAW-Dual [3] = test: IRF Lucia reporter activity, fold change vs agonist alone; cytotoxicity flag (confluency mask): not cytotoxic; higher = enhanced IRF activity
How it was run: as §1

[4] = cytotoxicity flag (confluency mask): cytotoxic (confluency <70% of control)
[5] = agonist: 3'3'-cGAMP (STING) 10 ug/mL
[6] = cytotoxicity flag (confluency mask): not cytotoxic

CC(=O)OCC1OC([S-])C(OC(C)=O)C(OC(C)=O)C1OC(C)=O.CCP(CC)CC.[Au+] (stereo not drawn)
IRF Lucia reporter activity (RAW-Dual [1]; [4]): 0.0231

CC(=O)OCC1OC([S-])C(OC(C)=O)C(OC(C)=O)C1OC(C)=O.CCP(CC)CC.[Au+] (stereo not drawn) (library stock concentration (final ~1000-fold dilution): 10 mM)
IRF Lucia reporter activity (RAW-Dual [2]; [5]): 0.0169 | IRF Lucia reporter activity (RAW-Dual [2]; agonist: LPS (TLR4) 0.1 ug/mL): 0.0188

CC(=O)OC1CC/C(C)=C/CC/C(C)=C/CC2(C(C)C)CCC1(C)O2 (stereo not drawn) (library stock concentration (final ~1000-fold dilution): 10 mM)
IRF Lucia reporter activity (RAW-Dual [3]; [5]): 0.818 ± 0.25 | IRF Lucia reporter activity (RAW-Dual [3]; agonist: LPS (TLR4) 0.1 ug/mL): 0.744 ± 0.15

O=C(/C=C/c1ccc(O)c(O)c1)O[C@@H]1C[C@@](O)(C(=O)O)C[C@@H](O)[C@@H]1O (library stock concentration (final ~1000-fold dilution): 10 mM)
IRF Lucia reporter activity (RAW-Dual [3]; [5]): 1.02 | IRF Lucia reporter activity (RAW-Dual [3]; agonist: LPS (TLR4) 0.1 ug/mL): 1.23

CS(=O)(=O)O.Cc1c(O)cccc1C(=O)NC(CSc1ccccc1)C(O)CN1CC2CCCCC2CC1C(=O)NC(C)(C)C (stereo not drawn)
IRF Lucia reporter activity (RAW-Dual [1]; [6]): 2.24

CS(=O)(=O)O.Cc1c(O)cccc1C(=O)NC(CSc1ccccc1)C(O)CN1CC2CCCCC2CC1C(=O)NC(C)(C)C (stereo not drawn) (library stock concentration (final ~1000-fold dilution): 10 mM)
IRF Lucia reporter activity (RAW-Dual [3]; [5]): 0.918 | IRF Lucia reporter activity (RAW-Dual [3]; agonist: LPS (TLR4) 0.1 ug/mL): 3.62

CC(C)(C)NC(=O)C1CN(Cc2cccnc2)CCN1CC(O)CC(Cc1ccccc1)C(=O)NC1c2ccccc2CC1O.O=S(=O)(O)O (stereo not drawn) (library stock concentration (final ~1000-fold dilution): 10 mM)
IRF Lucia reporter activity (RAW-Dual [3]; [5]): 1.1 | IRF Lucia reporter activity (RAW-Dual [3]; agonist: LPS (TLR4) 0.1 ug/mL): 0.77

CC(C)c1nc(CN(C)C(=O)NC(C(=O)NC(Cc2ccccc2)CC(O)C(Cc2ccccc2)NC(=O)OCc2cncs2)C(C)C)cs1 (stereo not drawn) (library stock concentration (final ~1000-fold dilution): 10 mM)
IRF Lucia reporter activity (RAW-Dual [3]; [5]): 0.757 | IRF Lucia reporter activity (RAW-Dual [3]; agonist: LPS (TLR4) 0.1 ug/mL): 1.34

CC(C)c1nc(CN(C)C(=O)NC(C(=O)NC(Cc2ccccc2)CC(O)C(Cc2ccccc2)NC(=O)OCc2cncs2)C(C)C)cs1 (stereo not drawn)
IRF Lucia reporter activity (RAW-Dual [1]; [6]): 1.07

Cc1cc(C(=O)NC(C)(C)C)cc(C#Cc2ccc3c4c(oc3c2)C(C)(C)c2cc(NS(C)(=O)=O)ccc2C4=O)n1 (library stock concentration (final ~1000-fold dilution): 10 mM)
IRF Lucia reporter activity (RAW-Dual [3]; [5]): 0.196 | IRF Lucia reporter activity (RAW-Dual [3]; agonist: LPS (TLR4) 0.1 ug/mL): 0.504

CCC1(O)CC2CN(CCc3c([nH]c4ccccc34)C(C(=O)OC)(c3cc4c(cc3OC)N(C=O)C3C(O)(C(=O)OC)C(OC(C)=O)C5(CC)C=CCN6CCC43C65)C2)C1.O=S(=O)(O)O (stereo not drawn) (library stock concentration (final ~1000-fold dilution): 10 mM)
IRF Lucia reporter activity (RAW-Dual [3]; [5]): 0.107 | IRF Lucia reporter activity (RAW-Dual [3]; agonist: LPS (TLR4) 0.1 ug/mL): 2.02

CCC1(O)CC2CN(CCc3c([nH]c4ccccc34)C(C(=O)OC)(c3cc4c(cc3OC)N(C=O)C3C(O)(C(=O)OC)C(OC(C)=O)C5(CC)C=CCN6CCC43C65)C2)C1.O=S(=O)(O)O (stereo not drawn)
IRF Lucia reporter activity (RAW-Dual [1]; [6]): 1.06

CCC1=CC2CN(C1)Cc1c([nH]c3ccccc13)C(C(=O)OC)(c1cc3c(cc1OC)N(C)C1C(O)(C(=O)OC)C(OC(C)=O)C4(CC)C=CCN5CCC31C54)C2 (stereo not drawn) (library stock concentration (final ~1000-fold dilution): 10 mM)
IRF Lucia reporter activity (RAW-Dual [2]; [5]): 0.371 | IRF Lucia reporter activity (RAW-Dual [2]; agonist: LPS (TLR4) 0.1 ug/mL): 2.95

CCC1(O)CC2CN(CCc3c([nH]c4ccccc34)C(C(=O)OC)(c3cc4c(cc3OC)N(C)C3C(O)(C(=O)OC)C(OC(C)=O)C5(CC)C=CCN6CCC43C65)C2)C1.O=S(=O)(O)O (stereo not drawn)
IRF Lucia reporter activity (RAW-Dual [1]; [4]): 2.07

CCC1(O)CC2CN(CCc3c([nH]c4ccccc34)C(C(=O)OC)(c3cc4c(cc3OC)N(C)C3C(O)(C(=O)OC)C(OC(C)=O)C5(CC)C=CCN6CCC43C65)C2)C1.O=S(=O)(O)O (stereo not drawn) (library stock concentration (final ~1000-fold dilution): 10 mM)
IRF Lucia reporter activity (RAW-Dual [2]; [5]): 0.226 | IRF Lucia reporter activity (RAW-Dual [2]; agonist: LPS (TLR4) 0.1 ug/mL): 2.16

CCC1=CC2CN(C1)Cc1c([nH]c3ccccc13)C(C(=O)OC)(c1cc3c(cc1OC)N(C)C1C(O)(C(=O)OC)C(OC(C)=O)C4(CC)C=CCN5CCC31C54)C2 (stereo not drawn)
IRF Lucia reporter activity (RAW-Dual [1]; [4]): 2.68

CCCCS(=O)(=O)NC(Cc1ccc(OCCCCC2CCNCC2)cc1)C(=O)O.Cl.O (stereo not drawn) (library stock concentration (final ~1000-fold dilution): 10 mM)
IRF Lucia reporter activity (RAW-Dual [3]; [5]): 0.894 | IRF Lucia reporter activity (RAW-Dual [3]; agonist: LPS (TLR4) 0.1 ug/mL): 1.35
